High-throughput results (PubChem BioAssay)
Tau fibril ThT = blocks human tau fibril formation measured by thioflavin T; P10636; recombinant tau K18 P301L, heparin-induced fibrillization, ThT fluorescence; Potency, µM (doses to about 57.4 µM), inactives show at the highest dose activity, negative = inhibition, most hits filed as inhibitors; 270,000 tested, 2.1% active; also: nearly all actives have a fitted effect of over 55% in size
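K18 P301L tau (15 uM + 0.24 uM Alexa 594-tagged), heparin 20 uM, NaOAc pH 7, 6 h 37 C; ThT 30 uM, 1 h RT, ex 450/em 510 nm.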
TRb SRC2 PPI = inhibitors of human thyroid hormone receptor beta-SRC2 interaction. P10828. TRbeta-SRC2 peptide binding, fluorescence polarization; receptor liganded with 1 µM T3. Potency, µM (top dose mostly 106 µM), for the others: top-dose activity change, negative = inhibition, most hits filed as inhibitors. 280,000 tested, 0.065% active. AID 1469;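 also: plate controls were bound peptide for no effect and peptide without receptor for full effect; nearly all actives have a fitted effect of over 50% in size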
Target sequence (P10828 whole entry, looked up): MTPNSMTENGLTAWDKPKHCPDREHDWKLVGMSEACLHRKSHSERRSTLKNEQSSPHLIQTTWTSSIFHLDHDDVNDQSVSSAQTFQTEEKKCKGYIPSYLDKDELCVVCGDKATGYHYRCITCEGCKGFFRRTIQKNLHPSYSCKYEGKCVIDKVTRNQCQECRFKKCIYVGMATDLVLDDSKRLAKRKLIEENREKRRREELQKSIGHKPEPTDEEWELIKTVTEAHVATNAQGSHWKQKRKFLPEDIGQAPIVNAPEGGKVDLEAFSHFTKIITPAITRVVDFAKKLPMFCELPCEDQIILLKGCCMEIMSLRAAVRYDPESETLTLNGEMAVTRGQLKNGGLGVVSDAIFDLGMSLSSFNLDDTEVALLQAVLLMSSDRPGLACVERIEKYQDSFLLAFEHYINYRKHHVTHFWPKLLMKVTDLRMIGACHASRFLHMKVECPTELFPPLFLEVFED
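Fluorescence polarization of 20 nM Texas Red SRC2 peptide with 0.6 uM human TRb ligand-binding domain, in Tris buffer with 1uM T3 and 5% DMSO. Incubated 5 hr ambient; normalized to unbound and bound controls.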
TexasRed fluor = Texas Red fluorescence interference in TRb-SRC2 counter-screen; TRb/SRC2 Texas Red total fluorescence interference; Potency, µM (top dose mostly 106 µM), for the others: at the highest dose fluorescence change, negative = quenching; 280,000 tested, 0.29% active; AID 1479; active = well fitted curve in either direction with a large enough effect; inconclusive = small, poorly fitted or top-dose-only effect
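Human TRb ligand-binding domain at 0.6 uM with 20 nM Texas Red SRC2 peptide in Tris buffer containing 1 uM T3 and 5% DMSO, incubated with compound 5 h at ambient temperature. Total fluorescence (555/632 nm) calculated as parallel + 2 × perpendicular.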
RGS12 GoLoco inh = RGS12 GoLoco-Gai1 interaction inhibition. P63096. Gai1:RGS12 GoLoco peptide FP, rhodamine, 10 min. Potency, µM (highest dose often 61.6 µM), inactives show top-dose activity, negative = inhibition, usual class: inhibitors. 230,000 tested, 0.44% active. AID 880; active = well fitted inhibition curve with a large enough effect, not every such curve was filed as active; inactive = no such curve, though single readings can be large or run the other way; also: nearly all actives have a fitted effect of over 30% in size
Tau fluor counter = counter-screen for tau fibril formation inhibitors. tau K18 P301L (four-repeat tau fragment) Alexa594 fluorescence, heparin fibrillization. Potency, µM (highest dose often 57.7 µM), for the others: at the highest dose activity change, negative = decrease. 280,000 tested, 0.93% active; also: nearly all actives have a fitted effect of over 55% in size
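Human K18 P301L tau (15 uM unlabeled plus 0.24 uM Alexa 594-labeled, final) in 100 mM sodium acetate pH 7 was mixed with compound and 20 uM heparin and incubated 6 hr at 37 C.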
Tau FP inhib = inhibitors of human tau fibril formation; AID 1468; 280,000 tested, 0.39% active; P10636; Potency, µM (top dose mostly 57.7 µM), for the others: at the top dose activity, negative = inhibition, most hits filed as inhibitors; K18 P301L tau heparin fibrillization, Alexa594 FP, 6 h; also: nearly all actives have a fitted effect of over 55% in size
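Read-out: fluorescence polarization of Alexa 594-labeled tau (0.24 uM), 555 nm excitation, 632 nm emission. Mixtures held 15 uM unlabeled K18 P301L, compound and 20 uM heparin, pH 7 acetate buffer, incubated 6 hr at 37 C.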
The depositor's hits bear a star; ? = inconclusive; · = not tested or not shown; [ ] = remark or other dose. Hits are enriched below; roughly 3.2% of the tested compounds scored in any of these assays. Unless noted, calls follow the shape of the dose curve; as a rule, active = well fitted curve in the direction sought with a large enough effect; inconclusive = small, poorly fitted or top-dose-only effect, or another doubt; inactive = no such curve, though single readings can be large; an effect the other way counts as inactive or inconclusive. Unless noted, % is scaled to controls: 0 for no effect and ±100 for the full control effect; potency is read from the fitted curve at half-maximal effect.

SMILES | Tau fibril ThT | TRb SRC2 PPI | TexasRed fluor | RGS12 GoLoco inh | Tau fluor counter | Tau FP inhib
Oc1ccc(/C=N\Nc2cc(N3CCOCC3)nc(N3CCOCC3)n2)c(O)c1 | ? | -5.6% | -3.2% | -2.5% | ? | 3.2%
Cc1cccc2cc3c(N)c(C(=O)Nc4ccc(N5CCOCC5)cc4)sc3nc12 | 2.82µM* | -2.0% | -3.1% | 17.2% | 11.2µM*[quencher] | 8.0%
Cc1c(C(=O)O)cccc1-c1ccc(/C=N/Nc2ccc(Br)cc2)o1 | 11.2µM* | 1.4% | -7.0% | 8.3% | ? | -11.7%
COc1ccc(-n2c(=O)c(-c3ccc(Cl)cc3)nc3cnc(N(C)C)nc32)cc1 | · | · | · | 11.7% | · | ·
O=[N+]([O-])c1ccc(/C=N\N2CCN(c3ccc(Cl)cc3)CC2)cc1 | 2.24µM* | -1.1% | -4.4% | -0.4% | -16.1% | 2.9%
COc1cc(NC(=O)c2ccc([N+](=O)[O-])o2)ccc1NC(=O)c1cccs1 | ? | 1.9% | -3.0% | 4.4% | -27.9% | -9.5%
CN1/C(=C/C2CC(=O)N(c3ccc([N+](=O)[O-])cc3)C2=O)C(C)(C)c2ccccc21 (stereo unspecified) | 14.1µM* | 0.9% | -2.1% | 28.3% | ? | -1.2%
CCCCCCCCCCCCCCCCSCC(COC)COP(=O)([O-])OCC[N+](C)(C)C (stereo unspecified) | · | 6.5% | -1.5% | · | · | ·
Oc1ccc(/C=N/Nc2cc(N3CCCC3)nc(N3CCCC3)n2)cc1O | 25.1µM* | 2.4% | -3.9% | 11.6% | 15.8µM*[quencher] | -13.2%
C=CC1=C(C)C2=Cc3c(C=C)c(C)c4[n]3[Sn+2][n]3c(c(C)c(CCC(=O)O)c3=CC3=NC(=C4)C(C)=C3CCC(=O)O)=CC1=N2 | ? | 12.6µM* | ? | 1.41µM* | -12.4% | 17.8µM*
O=C(OCn1ncc(Br)c(Br)c1=O)c1ccc(F)cc1 | ? | -6.3% | -2.1% | -4.2% | -5.7% | ?
COC(=O)c1sc(=S)sc1C(=O)OC | 3.16µM* | -1.2% | -4.3% | 3.2% | -19.1% | ?
C/C=C1\COC(C(=O)NCCN2CCOCC2)(C(F)(F)F)C=C1C=C(C)C (stereo unspecified) | · | 0.9% | -2.4% | · | · | ·
C/C(CCC(=O)OC[C@@H]1O[C@H](C#Cc2ccccc2)C=C[C@@H]1Oc1ccc(C)cc1)=N/O[C@@H](C)CN1CCCc2nc(C)c(C)cc21 | -11.6%[11.5 µM] | 1.6%[11.2 µM] | 1.4%[11.2 µM] | · | -10.2%[11.6 µM] | 0.1%[11.6 µM]
COc1cccc(N=Nc2c(N)[nH]n3c(=O)cc(-c4ccccc4)nc23)c1 | 3.98µM* | -0.8% | -3.7% | 8.1% | ? | 9.3%
COc1cccc2c1C(=O)C=C(C)C2=O | 7.08µM* | 7.5% | -6.3% | 5.6% | 7.08µM*[quencher] | ?
Nc1c(C(=O)Nc2ccccc2F)sc2nc(-c3ccco3)ccc12 | ? | 7.6% | -0.6% | 23.9% | ? | 0.0%
Cc1c(NC(=O)/C(C#N)=C/c2ccc(-c3ccc(Cl)c(Cl)c3)o2)c(=O)n(-c2ccccc2)n1C | 15.8µM* | 7.6% | -4.5% | 14.7% | -16.6% | 8.1%
CC(=O)N1CCN(c2ccc(NC(=S)NC(=O)COc3ccc(C(C)(C)C)cc3)cc2)CC1 | 3.98µM* | -5.1% | -1.9% | -6.8% | -23.8% | 4.5%
Cc1ccc(C)c(NC(=O)c2cc(=O)c3cc(C)cc(C)c3o2)c1 | 1.0% | 4.1% | -3.9% | · | 2.7% | -0.8%
CC(C)C[C@H](NC(=O)[C@H](CC(C)C)NC(=O)[C@H](CCC(N)=O)NC(=O)[C@H](CO)NC(=O)[C@@H]1CCCN1C(=O)[C@H](CO)NC(=O)[C@H](CO)NC(=O)[C@@H](NC(=O)[C@H](Cc1cnc[nH]1)NC(=O)[C@H](CCC(=O)O)NC(=O)[C@H](Cc1ccc(O)cc1)NC(=O)[C@H](CCCCN)NC(=O)[C@H](CCC(N)=O)NC(=O)[C@H](Cc1ccc(O)cc1)NC(=O)[C@H](CC(=O)O)NC(=O)[C@@H](NC(=O)[C@@H]1CCCN1C(=O)[C@H](CC(=O)O)NC(=O)[C@H](CC(N)=O)NC(=O)[C@H](CC(=O)O)NC(=O)CNC(=O)[C@H](CC(=O)O)NC(=O)[C@@H]1CCCN1C(=O)[C@H](CCC(N)=O)NC(=O)[C@H](Cc1ccc(O)cc1)NC(=O)[C@H](C)NC(=O)[C@H](Cc1c[nH]c2ccccc12)NC(=O)[C@H](Cc1ccccc1)NC(=O)[C@@H](NC(=O)[C@@H](N)CO)[C@@H](C)O)[C@@H](C)O)[C@@H](C)O)C(=O)N[C@@H](C)C(=O)N1CCC[C@H]1C(=O)NCC(=O)N[C@@H](CC(=O)O)C(=O)N[C@@H](Cc1ccc(O)cc1)C(=O)O | · | -6.9% | -1.8% | · | · | ·
CC(=O)N1C(=O)C2(C(C#N)=C(N)Oc3c2c(C)nn3-c2ccccc2)c2ccccc21 (stereo unspecified) | 28.2µM* | -3.7% | -1.2% | -6.4% | ? | ?
O=C1C2C3C=CC(C3)C2C(=O)N1CNc1ccc(O)cc1 (stereo unspecified) | 3.16µM* | 25.1µM* | -0.6% | -33.7% | ? | 8.91µM*
Cc1ccc([N+](=O)[O-])cc1NC(=O)c1ccc(-c2ccccc2)cc1 | -13.9% | 5.4% | -3.9% | 0.2% | -12.6% | -3.0%
CCc1ccc(C2/C=C\CNC(c3ccccc3)C(=O)N2Cc2ccc(C)cc2)cc1 (stereo unspecified) | · | -2.8% | -0.5% | · | · | ·
Cc1ccc2c(c1)N[C@H](c1ccc(C(=O)O)cc1)c1cccn1-2 | · | · | · | -3.0%[14.2 µM] | · | ·
